# The sample as a whole holds a higher share of hits than the screen did.
# RMI FANCM FP: RMI-FANCM interaction inhibition; Fluorescence polarization, RMI core complex with F-MM2 peptide; active compounds read low; FP signal (polarization) at 33 µM; 70,000 compounds, 0.58% hits; AID 1159607; in the data active = FP signal below about 40
# Starred values were filed as active, the others as inactive; ! = not confirmed by another sample.
SMILES,RMI FANCM FP
O=C(NCCc1cn2ccccc2n1)c1cccc([N+](=O)[O-])c1,54
Cn1nc2c(c1NC(=O)COc1ccc(Cl)cc1)CCC2,63
NC(=O)Nc1ccc(F)cc1F,57
N#Cc1c(N)c(C#N)c2c(c1-c1ccco1)Cc1ccccc1-2,12*
COC(=O)Cn1c(=NC(=O)c2ccc(F)cc2)sc2cc(OC)ccc21,28*
C=CCn1c(N)c(S(=O)(=O)c2ccc(Cl)cc2)c2nc3ccccc3nc21,68
O=C1CC(c2ccc(O)cc2)Oc2cc(O)cc(O)c21 (centres undefined),63
Cc1c(NC(=O)c2nccnc2C(=O)O)c(=O)n(-c2ccccc2)n1C,56
N#Cc1c(-c2ccco2)c2c([nH]c1=O)-c1ccccc1CC2,-59
O=C(Nc1c(C(=O)Nc2ccc(F)cc2)oc2ccccc12)c1ccccc1C(F)(F)F,65
COc1ccccc1Oc1cn[nH]c1-c1ccc(O)cc1O,57
CCOC(=O)c1c(N=Cc2ccc(N(CC)CC)cc2O)sc2c1CCCC2,80
CCCCCC(=O)N=Nc1c(O)[nH]c2ccc([N+](=O)[O-])cc12,65
O=C(NCCN1CCN(c2ccccc2F)CC1)C(=O)NC1CCCCCC1,66
O=C(O)CCC(CCC(=O)O)(CCC(=O)O)[N+](=O)[O-],53
N#Cc1ccc(C#CCOC(=O)c2ccc(C(F)(F)F)cc2)cc1,69
Cc1ccccc1N1C(=O)c2cccc3c(C(=O)O)ccc(c23)C1=O,60
CSC(=NC(C)(C)C)N/N=C\c1cc(Cl)cc(Cl)c1O,70
O=C(O)/C=C\C(=O)Nc1ccccc1OC(F)(F)F,53
COc1ccc(OC)c(-c2ccc(N3CCN(C(=O)Nc4ccccc4F)CC3)nn2)c1,66
CCOC(=O)c1c(-c2ccc(C)c(C)c2)csc1NC(=O)c1cccnc1,72
CCOc1ccc2c(c1)=CC(=Cc1sc(=S)n(CC3CCCO3)c1O)C(=O)N=2 (centres undefined),23*
CCN(CC)CCN(C(=O)c1cc(-c2ccccc2)nc2ccccc12)c1nc2c(C)cccc2s1,61
O=C(NCCN1CCN(c2ccc(F)cc2)CC1)c1cc2ccccc2oc1=O,64
COc1ccc(N2C(=O)c3ccc(C(=O)c4ccc5c(c4)C(=O)N(c4ccc(OC)cc4)C5=O)cc3C2=O)cc1,6*
SMILES,RMI FANCM FP
CCCCCCCCCCCCCO,55
Oc1ccccc1/C=N\NC(=S)NC1CC2C=CC1C2 (centres undefined),53
CCNc1nc(NCC)nc(Sc2ccc([N+](=O)[O-])cc2[N+](=O)[O-])n1,54
CC(=O)N1CCc2c(sc(NC(=O)c3cc(=O)c4ccccc4o3)c2-c2nc3ccccc3s2)C1,-23
O=C(N=Nc1c(O)[nH]c2ccc([N+](=O)[O-])cc12)c1ccncc1,62
CCOC(=O)c1c(C)oc2c(F)c(F)c(F)c(F)c12,62
Cc1cc(NC(=O)c2cc(=O)c3ccccc3o2)n(-c2nc3c(c(=O)[nH]2)CCC3)n1,9*
CCOC(=O)c1sc(NC(=O)c2cc(=O)c3ccccc3o2)cc1C,62
CCN1CCCC1CNC(=O)c1cc(S(N)(=O)=O)ccc1OC (centres undefined),2*!
CC1=NN(c2ccccc2)C(=O)/C1=C\c1cc(C)n(-c2ccccc2)c1C,83
Cc1cc[n+](-c2[nH]c(=O)sc2/C=N\NC(=O)c2ccccc2[O-])cc1,1*
CCCc1c2c(cc3c(=O)cc(C(=O)OCC)oc13)CCCC2,32*
COc1ccc2cc(C(=O)Nc3cc(C)on3)sc(=O)c2c1OC,61
COC(=O)c1sc(SC)c(C#N)c1-c1ccco1,57
CCOc1ccc(N2CC(NC(=O)NCC3CCCO3)CC2=O)cc1 (centres undefined),56
CC(C)N=C(c1ccccc1)n1c(=S)nc(-c2ccccc2)n(C(C)C)c1=S,62
O=C(N/N=C\c1ccccc1)/C(=C/c1ccccc1)NC(=O)c1ccccc1,65
CC(=O)Oc1cccc2c1C(=O)c1c(OC(C)=O)cc(C(=O)O)cc1C2=O,34*
Fc1ccc(N=Cc2ccc3c(c2)OCO3)cc1,54
O=c1c2sc3ccccc3c2[nH]c(=S)n1CC1CCCO1 (centres undefined),57
O=C(CSc1ccc(NC(=O)c2ccccc2F)nn1)NCc1cccs1,64
CCOC(=O)c1ccc(NC(=S)NCc2ccc(C#N)cc2)cc1,59
Cc1nc(-n2nc(-c3ccco3)cc2NC(=O)CSCc2ccccc2)[nH]c(=O)c1C,35*
N#C/C(=C/c1ccc(-c2ccc(Cl)c(Cl)c2)o1)C(=O)Nc1ccccc1I,75
CCCN1CCCc2cc(CCNS(=O)(=O)c3cccc(F)c3)ccc21,17*
SMILES,RMI FANCM FP
CCOC(=O)CCc1c(C(=O)OCC)[nH]c2c1CC(=O)NC2,32*
COc1ccc(Cn2cnc3c4ccccc4n(CC(=O)NCc4ccccc4)c3c2=O)cc1,101
O=c1cc(-c2ccccc2)oc2cc(O)cc(O)c12,55
CCOC(=O)c1cc(-c2ccc(N)cc2)oc1C,56
O=[N+]([O-])c1ccc2c(c1)CN(S(=O)(=O)c1cccs1)CC2,72
N#Cc1c(N)nc(SCC(=O)c2ccc(O)c(O)c2)c(C#N)c1-c1ccc(OCc2ccccc2)cc1,14*
CCOC(=O)c1c(N)oc2c(-c3ccc(C)cc3)c3c(C(=O)OCC)c(N)oc3cc12,22*
COc1ccc(CCNc2cc(C)c(C#N)c3nc4ccccc4n23)cc1OC,52
Cc1ccc2oc(C(=O)NCc3cccs3)cc2n1,64
CCn1c(/C=N\NC(=O)COc2ccccc2Br)nc2ccccc21,59
CCOC(=O)c1cc2cc(Cl)ccc2o1,53
Cc1cc2cc(CNC(=O)c3ccccc3F)ccc2n1C,58
CC(c1ccccc1)N1C(=O)/C(=C\c2cccnc2)SC1=S (centres undefined),26*
Cc1cc2cc(CNC(=O)c3ccccc3Br)ccc2n1C,55
O=C(NCC(c1cccc2ccccc12)N1CCOCC1)C(=O)Nc1ccc(F)c(Cl)c1 (centres undefined),55
Cc1csc2nc(O)c(C(=O)NCc3ccncc3)c(=O)n12,54
N#C/C(=C\c1cn[nH]c1-c1ccccc1)c1nc2ccccc2s1,68
CN(C)c1ccc(C2CC(=O)C=C(NCCc3ccccn3)C2)cc1 (centres undefined),55
Cc1ccc(N=C2C=C(SC#N)C(=O)C(SC#N)=C2)cc1,-16*
O=C(Nc1nc2c(s1)Cc1ccccc1-2)c1nc2ccccc2s1,-62*
O=S(=O)(c1ccc(C2CCCCC2)cc1)n1nnc2ccccc21,62
N#Cc1ccc(-c2cccnc2)[nH]c1=O,58
COC(=O)N1CCc2c(sc(NC(=O)c3ccccc3)c2-c2nc3ccccc3s2)C1,70
O=C1CNC(=S)N1Cc1ccco1,51
COc1ccccc1NC(=O)CCc1csc2nc(-c3ccccc3)cn12,64
CCOc1ccc(-c2ccc(=O)n(CCCC(=O)Nc3c(C)cc(C)cc3C)n2)cc1,66
COc1cn(CC(=O)NCc2ccc(C)cc2)c(CN2CCC(C)CC2)cc1=O,59
CCOC(=O)CCC(=O)OC1C(OC2C(C)C(OC3CC(C)(OC)C(O)C(C)O3)C(C)C(=O)OC(CC)C(C)(O)C(O)C(C)C(=O)C(C)CC2(C)O)OC(C)CC1N(C)C (centres undefined),63
O=C1c2ccc([N+](=O)[O-])cc2C(=O)N1CC12CC3CC(CC(Br)(C3)C1)C2,59
Cn1c(=O)c2cc(C(=O)Nc3ccc(C(F)(F)F)cc3)sc2n(C)c1=O,64

# Screens: PubChem, Small Molecule Screening Facility, UW Madison
